Some test systems named below: HCT-15 colon; HT29 colon; SNB-75 CNS; SNB-19 CNS; U251 CNS; PC-3 prostate; SK-MEL-5 melanoma; UACC-62 melanoma; LOX IMVI melanoma; SK-MEL-28 melanoma; EKVX NSCLC; SN12C renal; UO-31 renal; TK-10 renal; ACHN renal; CAKI-1 renal; A498 renal; CCRF-CEM leukemia; MOLT-4 leukemia.
What all share (assay): NCI-60 one-dose screen, 48 h (100 = growth as untreated, 0 = no growth, -100 = all killed)
Holding throughout (conditions): 10 µM unless noted

Compounds without any hit were thinned out: in the full panel of roughly 83,000, 20% have a hit.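 The endpoint reported here, percent growth, reads 100 for growth as untreated, 0 for no net growth and -100 for all cells dead.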 Values without a mark were called inactive. Active and inactive are the calls of the source. How the source made its calls: active means growth percent below 10; inactive means the rest.

For `CCCCCC(=O)OCc1ccc(Cl)c(Cl)c1`, the growth was 109% with HCT-15 colon; 109% with HT29 colon; 96.5% with SNB-75 CNS; 105% in the assay on SNB-19 CNS; 98.2% in the assay on U251 CNS; 96.3% in the assay on PC-3 prostate. Also, the growth in the assay with SK-MEL-5 melanoma was 108%; in the assay on UACC-62 melanoma it was 106%; in the assay on LOX IMVI melanoma, 96%; in the assay with SK-MEL-28 melanoma, 111%; in the assay with EKVX NSCLC, 116%; with SN12C renal, 111%. The growth was 90.5% with UO-31 renal; 104% in the assay on TK-10 renal; 107% with ACHN renal; 103% in the assay with CAKI-1 renal; 92.6% with A498 renal; 109% in the assay on CCRF-CEM leukemia. Moreover, the growth in the assay on MOLT-4 leukemia is 98.7%.

Take `COc1cccc(NC(=O)Nc2ccc(Nc3ncnc4sc5c(c34)CCN(C(=O)CCl)C5)cc2)c1`: the growth with HCT-15 colon is 118%; in the assay on HT29 colon, 90.2%; in the assay on SNB-75 CNS it was 86.4%; in the assay with SNB-19 CNS, 102%; in the assay on U251 CNS, 95.5%; with PC-3 prostate, 90.7%. For the same molecule, the growth is 106% with SK-MEL-5 melanoma; 94.8% in the assay with UACC-62 melanoma; 94.1% with LOX IMVI melanoma; 117% in the assay with SK-MEL-28 melanoma; 109% in the assay with EKVX NSCLC; 96.3% in the assay with SN12C renal. Moreover, the growth was 66.6% in the assay with UO-31 renal; 122% in the assay on TK-10 renal; 88.7% with ACHN renal; 94.2% in the assay on CAKI-1 renal; 93.1% in the assay on A498 renal; 88.4% in the assay on CCRF-CEM leukemia. Further, the growth in the assay on MOLT-4 leukemia was 92.8%.

Consider `C[C@]12O[C@H](C[C@]1(O)CO)n1c3ccccc3c3c4c(c5c6ccccc6n2c5c31)CNC4=O`, for which the growth with HCT-15 colon was -12.4% (active); in the assay with HT29 colon, -22.5% (active); in the assay on SNB-75 CNS it was -99.4% (active); in the assay on SNB-19 CNS, -20.6% (active); in the assay with U251 CNS, -75.1% (active); with PC-3 prostate, -31% (active). Further, the growth with SK-MEL-5 melanoma is -87% (active); with UACC-62 melanoma, -49.9% (active); in the assay on LOX IMVI melanoma, -70.5% (active); with SK-MEL-28 melanoma, -85.9% (active); in the assay on EKVX NSCLC it was -8.26% (active); with SN12C renal it was -42% (active). The growth with UO-31 renal is -63.1% (active); with TK-10 renal, -81.5% (active); with ACHN renal, -8.21% (active); in the assay with CAKI-1 renal it was -96.5% (active); with A498 renal, -96.1% (active); with CCRF-CEM leukemia it was 0.654% (active). The growth in the assay with MOLT-4 leukemia is -18% (active).

As to `CC1(COc2ccc3c(c2)ncn3-c2ccc3cccc(N4CCC(N)CC4)c3n2)COC1`, the growth with HCT-15 colon was 10.5%; in the assay on HT29 colon, 0% (active); in the assay on SNB-75 CNS, 14.4%; with SNB-19 CNS it was 7.04% (active); in the assay with U251 CNS it was -36.4% (active); in the assay on PC-3 prostate, 30.2%. The growth in the assay on SK-MEL-5 melanoma is -13.8% (active); with UACC-62 melanoma it was 99.3%; with LOX IMVI melanoma, -57.2% (active); in the assay on SK-MEL-28 melanoma, 15.2%; in the assay with EKVX NSCLC it was 34.6%; in the assay on SN12C renal it was 32.4%. Also, the growth is -3.3% (active) in the assay with UO-31 renal; 32% with TK-10 renal; 2.83% (active) in the assay on ACHN renal; 22.9% with CAKI-1 renal; 85.1% with A498 renal; 2.15% (active) in the assay with CCRF-CEM leukemia. Besides, in the assay on MOLT-4 leukemia, the growth is -4.11% (active).

As for `COc1cc2c(cc1OCCCN1Cc3ccc(OCCCCC(=O)N4CCC(CCN5CCCC5)CC4)cc3C1)N=C(N)C21CCCC1`, the growth is 102% in the assay on HCT-15 colon; 9.48% (active) in the assay with HT29 colon; 60.3% in the assay on SNB-75 CNS; 103% in the assay with SNB-19 CNS; 79.2% in the assay on U251 CNS; 79.9% in the assay on PC-3 prostate. Besides, the growth in the assay with SK-MEL-5 melanoma is 55.3%; with UACC-62 melanoma, 106%; with LOX IMVI melanoma, 64%; in the assay with SK-MEL-28 melanoma, 97.9%; in the assay on EKVX NSCLC, 96.9%; with SN12C renal, 95.3%. For the same molecule, the growth in the assay on UO-31 renal is 93.7%; with TK-10 renal it was 99.3%; in the assay with ACHN renal, 110%; with CAKI-1 renal, 93.9%; in the assay on A498 renal it was 78.8%; in the assay on CCRF-CEM leukemia, 61.3%. In addition, the growth in the assay with MOLT-4 leukemia was 44.8%.

Take `Cn1c(=O)c(F)c(Nc2ccc(I)cc2F)c2c(=O)n(C[C@@H](O)CO)cnc21`: the growth in the assay on HCT-15 colon is 54.6%; with HT29 colon, 7.51% (active); in the assay with SNB-75 CNS, 62.7%; with SNB-19 CNS, 42.6%; in the assay on U251 CNS, 31.4%; in the assay on PC-3 prostate, 68.4%. Also, the growth with SK-MEL-5 melanoma is 36.3%; in the assay on UACC-62 melanoma it was 0.259% (active); in the assay with LOX IMVI melanoma it was 15.3%; in the assay on SK-MEL-28 melanoma it was 0.0364% (active); in the assay on EKVX NSCLC, 46.6%; with SN12C renal, 40.1%. The growth is 22.8% with UO-31 renal; 41.2% with TK-10 renal; 50.7% in the assay on ACHN renal; 41.7% in the assay on CAKI-1 renal; -30.7% (active) with A498 renal; 66.8% with CCRF-CEM leukemia. The growth in the assay on MOLT-4 leukemia was 73.7%.

Consider `CCOc1cccc(/C=N/NC(=O)c2ccccc2Nc2ccnc(C(F)(F)F)c2)c1O`, for which the growth was 34.2% in the assay on HCT-15 colon; 47.9% in the assay on HT29 colon; 14.1% in the assay on SNB-75 CNS; 21.1% in the assay with SNB-19 CNS; 15.2% in the assay on U251 CNS; 54.2% with PC-3 prostate. Also, the growth in the assay on SK-MEL-5 melanoma is -67% (active); in the assay on UACC-62 melanoma it was 3.69% (active); with LOX IMVI melanoma it was 7.4% (active); in the assay on SK-MEL-28 melanoma it was 21.1%; in the assay on EKVX NSCLC, 10.6%; in the assay with SN12C renal it was 27.2%. Also, the growth with UO-31 renal was -15.1% (active); in the assay with TK-10 renal it was 23.5%; with ACHN renal, 5.76% (active); in the assay with CAKI-1 renal it was 4.57% (active); in the assay on A498 renal it was -10.8% (active); in the assay on CCRF-CEM leukemia it was -37.3% (active). Further, in the assay on MOLT-4 leukemia, the growth was -10.9% (active).

On to `Cc1cc(C2(c3ccc(O)c(C)c3)OS(=O)(=O)c3ccccc32)ccc1O`, for which the growth in the assay with HCT-15 colon was 117%; in the assay with HT29 colon, 115%; in the assay on SNB-75 CNS, 91.6%; in the assay with SNB-19 CNS, 105%; with U251 CNS, 107%; in the assay with PC-3 prostate, 90.8%. The growth in the assay on SK-MEL-5 melanoma was 103%; in the assay on UACC-62 melanoma, 107%; in the assay with LOX IMVI melanoma, 104%; in the assay on SK-MEL-28 melanoma it was 113%; in the assay with EKVX NSCLC, 111%; with SN12C renal, 101%. The growth in the assay on UO-31 renal is 64.7%; in the assay with TK-10 renal, 111%; in the assay with ACHN renal, 108%; with CAKI-1 renal, 97.6%; in the assay on A498 renal, 94.2%; in the assay with CCRF-CEM leukemia it was 101%. The growth in the assay on MOLT-4 leukemia is 91.1%.

For the origin of these results see PubChem BioAssay (NCI).
